The text below walks through data of PubChem BioAssay AID624170 (National Center for Advancing Translational Sciences (NCATS), 2012).

Among all 410,000 compounds or so, about 850 (0.21%) were called active. Where a call stands in place of a potency, no number is given. Inconclusive results (about 2%) are left out. Calls follow the shape of the dose curve; as a rule, active = well fitted inhibition curve with a large enough effect; inconclusive = small, poorly fitted or top-dose-only effect, or another doubt; inactive = no such curve, though single readings can be large or run the other way. The sample as a whole holds a higher share of actives than the screen did.
Potency is read from the fitted curve at half-maximal effect.

This test deals with Glutaminase kidney isoform, mitochondrial (Homo sapiens) (UniProt O94925). Nature of the test: qHTS for Inhibitors of Glutaminase (GLS). Particulars: GLS enzymatic activity, qHTS titration; series mostly up to 99.4 µM. The text has this: Glutaminase (GLS) catalyzes the hydrolysis of glutamine into glutamate and ammonia. It plays a critical role in glutaminolysis, which is an important energy source for proliferating cells. It was shown that c-Myc, an oncogenic transcription factor known to regulate microRNAs and to stimulate cell proliferation, increases glutamine metabolism by stimulating the expression of GLS via direct suppression of miR23a and miR23b.
Chain of Glutaminase kidney isoform, mitochondrial (Homo sapiens) (O94925 whole entry, looked up, canonical isoform): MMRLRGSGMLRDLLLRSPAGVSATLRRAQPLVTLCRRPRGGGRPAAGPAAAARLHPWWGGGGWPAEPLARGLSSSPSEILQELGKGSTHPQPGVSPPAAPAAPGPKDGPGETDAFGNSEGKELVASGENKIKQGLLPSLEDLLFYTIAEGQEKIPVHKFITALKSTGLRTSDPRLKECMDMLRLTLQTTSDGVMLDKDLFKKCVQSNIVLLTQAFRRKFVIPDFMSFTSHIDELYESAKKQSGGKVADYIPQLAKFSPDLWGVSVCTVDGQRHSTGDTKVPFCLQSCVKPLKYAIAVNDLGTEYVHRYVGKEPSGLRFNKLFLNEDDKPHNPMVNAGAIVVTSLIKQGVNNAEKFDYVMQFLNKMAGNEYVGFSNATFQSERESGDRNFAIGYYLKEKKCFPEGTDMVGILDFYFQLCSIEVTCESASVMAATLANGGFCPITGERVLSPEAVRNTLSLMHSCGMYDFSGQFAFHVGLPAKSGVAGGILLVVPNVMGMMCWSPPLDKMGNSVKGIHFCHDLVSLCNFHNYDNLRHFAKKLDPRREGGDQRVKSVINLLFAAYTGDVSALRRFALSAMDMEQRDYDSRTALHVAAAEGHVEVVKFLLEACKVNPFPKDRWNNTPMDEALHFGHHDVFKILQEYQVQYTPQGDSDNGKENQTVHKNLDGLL
GLS is also thought to play a pathogenic role on HAD using a human HIV-1 infected macrophage system. […] GLS inhibition limits glutamate release and provides neuroprotection against HIV-1 infected macrophages.
The overall goal of this project is to identify small molecule inhibitors of GLS through quantitative high throughput screening (qHTS) of the MLSMR. A validated potent and selective inhibitor can be used as a tool molecule to further study the pharmacology of its target as well as explore its potential therapeutic application in cancer and inflammatory neurological disorders, such as HIV1-associated dementia (HAD) and multiple sclerosis.
NIH Chemical Genomics Center [NCGC]
NIH Molecular Libraries Probe Centers Network [MLPCN]
Assay Submitter (PI): Barbara S. Slusher, Johns Hopkins University
Three 3 uL of hKGA is dispensed into black well 1536-well plates in 45 mM KH2PO4 (pH 8.2), 0.02% Tween-20. Then 23 nL of compounds are added through pin tool transfer. To this, 1 uL of 1mM L-Glutamine and 1 uL of a solution of L-Glutamateoxidase, HRP, Amplex red are added. Plate is centrifuged for 25 sec before an initial fluorescence read is obtained on the ViewLux, after 30 min of RT incubation, the final read is taken on the ViewLux.
Consider `CCC(C)n1c(O)c(/C=N/Nc2nc3c(c(=O)n(C)c(=O)n3C)n2C)c(=O)[nH]c1=S` (stereo not given), for which the Potency was 10 µM (active). Turning to `O=P1(N(CCCl)CCCl)NC(OO)CCO1` (stereo not given), the Potency result is “inactive”. With `CC(C)(C)c1ccc(S(=O)(=O)Nc2ccc(O)c(Sc3nc4ccccc4s3)c2)cc1` the entry was “inactive”; with `CC(=O)Oc1ccc2c3c1OC1C(OC(C)=O)C=CC4[C@@H](C2)N(C)CC[C@]314` (stereo not given in full), “inactive”. For the compound `O=C1NC(=O)N(Cc2ccco2)C(=O)/C1=C\c1ccc(-c2ccc(F)cc2)o1`, the Potency is 8.91 µM (active). With `Cc1ncc(CC(=O)n2cc(C(=O)c3cc(Cl)ccc3O)cn2)s1`, the Potency result was “inactive”. For the compound `C[C@]12CCC3[C@@H](CCC4=CC(=O)CC[C@@]43C)C1CCC2OC(=O)CCc1ccccc1` (stereo not given in full), the Potency entry was “inactive”. The same measure for `CC(C)CC1C(=O)N2CCCC2C2(O)OC(NC(=O)C3CC4c5cccc6[nH]cc(c56)CC4N(C)C3)(C(C)C)C(=O)N12` (stereo not given): “inactive”. Take `CC(C)=CCN1CC[C@@]2(C)c3cc(O)ccc3C[C@H]1[C@@H]2C`: the Potency entry was “inactive”.

Take `COc1cc(C[C@H](C)N)c(OC)cc1Br`: the Potency result was “inactive”.
